Results taken from PubChem BioAssay.
Values joined by “and” are separate entries in the source; they are usually repeats but may differ in a detail not shown here. Identical values can stand only once. Active and inactive are the calls of the source. Unless noted, how the calls were made is not given here.

Columns and labels:
[1] = Cy5 fluorescence interference with SSB-bound oligo, artefact control for HCV NS3 helicase inhibitor project, biochemical, NIH Clinical Collection, E. coli SSB (AID 743268)
[2] = system: Hepatitis C virus NS3 helicase; test: HCV NS3 helicase inhibitors, primary screen, biochemical, fluorescence polarization, NIH Clinical Collection (AID 743270); conditions: NS3 helicase binding to Cy5-dT15 DNA, stronger effect = higher value, concentration not given here
[3] = target: Single-stranded DNA-binding protein (Escherichia coli (strain K12)) (UniProt P0AGE0); test: E. coli SSB displacement from DNA, counter-screen for HCV NS3 helicase inhibitor project, biochemical, fluorescence polarization, NIH Clinical Collection (AID 743271; in the data active means inhibition above about 28%); conditions: stronger effect = higher value, concentration not given here
[4] = fluorescence interference in NS3h assay format, artefact control for HCV NS3 helicase inhibitor project, biochemical, NIH Clinical Collection (AID 743272); conditions: fluorescence interference counterscreen, stronger effect = lower value;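 further: HCV NS3 helicase with a Cy5 labelled single stranded DNA probe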
[5] = stimulators of nuclear beta-catenin in C2C12, primary screen, imaging, WNT3A-conditioned medium, mouse C2C12, NPC library (AID 1117326; in the data active means nuclear beta-catenin stimulation mostly above about 4.2%, no sharp cut-off; inactive means mostly below about 10%); conditions: stronger effect = higher value
[6] = stimulators of insulin release from INS-1E, primary screen, cell-based, 5 mM glucose, NPC library (AID 1117329;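 active means compound raises insulin release from rat beta cells at 5 mM glucose, no numeric limit stated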); conditions: rat INS-1E insulin secretion, at 10 µM, stronger effect = higher value
[7] = growth inhibition of GSK3B-pretreated HCT116 cells – cell-based, CellTiter-Glo, 0.2 to 20 µM (AID 1117336;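 active means compounds lowering colon cancer cell viability after pretreatment blocking the GSK3B kinase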); conditions: HCT116 viability after GSK3B inhibitor, at 20 µM, stronger effect = higher value
[8] = inhibition of endothelial tube formation, primary screen, imaging, VEGF stimulated, CD31 staining, tube area, NPC library (AID 1117340;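 active means compound that reduces growth-factor-driven endothelial tube area in a mixed cell culture, no cutoff stated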); conditions: VEGF-stimulated ADSC/ECFC co-culture, at 10 µM, stronger effect = higher value
[9] = glucagon-like peptide 1 release enhancers, primary assay, NCI-H716 cell line, NPC library (AID 1117341;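 active means compound raises GLP1 secretion from the human gut endocrine cells, with no numeric limit stated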); conditions: NCI-H716 cells, at 10 µM, stronger effect = higher value
[10] = HCT116 colon cancer cell growth inhibition, primary screen, CellTiter-Glo luminescence, NPC library (AID 1117342;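 active means compounds that lower survival of HCT116 colon cancer cells in the luminescence readout, no numeric limit stated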); conditions: at 20 µM (top of the series)
[11] = CellTiter-Glo luminescent readout of SW480 viability loss, NPC library primary (AID 1117343;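 active means compounds that lower viability of the colon cancer cells in the luminescence readout, with no numeric limit stated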); conditions: CellTiter-Glo luminescence; at 20 µM (top of the series)
[12] = decreased DLD-1 cellular survival, CellTiter-Glo luminescent readout, NPC compound collection, primary HTS (AID 1117346;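 active means compounds that lower survival of DLD-1 colon cancer cells in the luminescence readout, no cutoff given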); conditions: DLD-1 viability, CellTiter-Glo luminescence; at 20 µM (top of the series)
[13] = target: 6-phosphogluconate dehydrogenase, decarboxylating (Homo sapiens) (UniProt P52209); test: 6PGD enzyme inhibitors, primary screen, biochemical, human, recombinant enzyme, NADPH absorbance (AID 1159550;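 active means at least 20% inhibition of 6-phosphogluconate dehydrogenase activity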); conditions: recombinant 6PGD, NADPH absorbance 341 nm; at 10 µM; stronger effect = higher value
[14] = differential killing of epithelial or mesenchymal cells, primary screen, imaging, PC-3E GFP, TEM4-18 mCherry, co-culture (AID 1345086;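 active means compounds killing one labelled cell type while sparing the other, by normalised counts and ratio limits, not self-fluorescent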;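 on all read-outs here: cells exposed to compound for 72 h before imaging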;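 on red/green cell ratio (normalised): normalised mesenchymal count divided by normalised epithelial count so high means epithelial killing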); conditions: imaging cell counts, at 1 µM; for red/green cell ratio (normalised): actives lie on both sides, counts scaled to control wells, 1 = unselective
[15] = survival rescue of mitochondrial mutant cells in low glucose, primary screen, MELAS cybrids, Rieske KO mouse fibroblasts, CellTiter-Glo (AID 1508586;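 active means mean z-score across replicates of 1.96 or higher in either the MELAS or the Rieske mutant cell line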;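 further: z relative to plate mean and SD of compound and empty wells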)
[16] = target: NAD(+) hydrolase SARM1 (Homo sapiens) (UniProt Q6SZW1); test: SARM1 TIR NADase inhibitors, cell lysate, NAD-Glo luminescence (AID 1508614;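 active means compound whose remaining NAD level is above about 45 nM, limit read from the data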); conditions: SAM-TIR HEK293T lysate NADase, at 1 µM, stronger effect = higher value
[17] = target: Mitogen-activated protein kinase 7 (Homo sapiens) (UniProt Q13164); test: ERK5 transactivation activators in reporter cells, primary screen, cell-based, HTS (AID 1508626;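 active means luciferase signal above three times the same-plate solvent-only control wells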;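 further: luciferase driven by Gal4-ERK5 fusion binding five Gal4 sites before minimal TATA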); conditions: HeLa Gal4-ERK5 transactivation, 18 h, at 5 µM, stronger effect = higher value
F380Y = test: modulators of BK channel variants, profiling panel, selectivity assay, cell-based, U2OS BacMam, thallium flux, beta subunits (AID 1259406;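 active means thallium flux through the channel raised or lowered by more than 3 SD from vehicle-only wells, actives on both sides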;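 further: initial slope of Thallos dye fluorescence rise after thallium is added; log ratio against the mean of 0.3% DMSO vehicle wells on the same plate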); conditions: at 30 µM
[18] = liver-stage malaria parasite growth inhibition, primary screen, cell-based, HepG2, luciferase luminescence, HepG2 viability (AID 624349; in the data active means parasite load remaining mostly below about 12%, no sharp cut-off; inactive means mostly above about 10%;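 further: 100% = mean of DMSO negative control wells on the same plate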); conditions: P. berghei liver stage in HepG2, luciferase luminescence, concentration not given here; parasite load remaining: stronger effect = lower value; viability: measured here: HepG2 viability without parasites
[19] = sensitizers of A549 cells to miR-34 induction, primary screen, imaging, A549 dox-inducible miR-34, nuclei and caspase counts (AID 1347080;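 active means compounds whose cell count with miR-34 switched on is under 0.7 times the count with it off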); conditions: A549 miR-34 inducible, Hoechst nuclei count, 48 h
[20] = measured here: epithelial PC-3E GFP cell survival
[21] = measured here: mesenchymal TEM4-18 mCherry cell survival
[22] = MELAS cybrid survival, CellTiter-Glo 48 h, stronger effect = higher value
[23] = Rieske KO mouse fibroblast survival, CellTiter-Glo 72 h

NAD(+) hydrolase SARM1 (Homo sapiens), sequence (Q6SZW1 whole entry, looked up, the tested form may be a part): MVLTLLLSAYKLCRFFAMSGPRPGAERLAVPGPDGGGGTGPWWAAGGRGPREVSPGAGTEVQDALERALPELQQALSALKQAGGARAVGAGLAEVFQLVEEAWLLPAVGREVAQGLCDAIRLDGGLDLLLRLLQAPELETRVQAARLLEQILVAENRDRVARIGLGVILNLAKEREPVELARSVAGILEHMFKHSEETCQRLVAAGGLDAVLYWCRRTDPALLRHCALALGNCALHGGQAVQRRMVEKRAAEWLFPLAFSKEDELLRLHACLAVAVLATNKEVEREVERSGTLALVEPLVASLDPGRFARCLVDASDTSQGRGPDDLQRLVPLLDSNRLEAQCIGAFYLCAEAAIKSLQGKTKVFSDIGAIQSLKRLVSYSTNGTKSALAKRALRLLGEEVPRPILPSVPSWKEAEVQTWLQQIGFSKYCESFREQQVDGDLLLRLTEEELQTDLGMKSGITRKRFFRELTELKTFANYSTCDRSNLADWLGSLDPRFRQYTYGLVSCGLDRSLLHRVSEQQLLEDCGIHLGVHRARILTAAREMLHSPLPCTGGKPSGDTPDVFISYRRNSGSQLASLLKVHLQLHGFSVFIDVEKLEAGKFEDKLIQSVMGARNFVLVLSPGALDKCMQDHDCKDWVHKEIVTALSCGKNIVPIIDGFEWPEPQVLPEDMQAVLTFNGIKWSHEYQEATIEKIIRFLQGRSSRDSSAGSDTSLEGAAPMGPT
Mitogen-activated protein kinase 7 (Homo sapiens), sequence (Q13164 whole entry, looked up, the tested form may be a part): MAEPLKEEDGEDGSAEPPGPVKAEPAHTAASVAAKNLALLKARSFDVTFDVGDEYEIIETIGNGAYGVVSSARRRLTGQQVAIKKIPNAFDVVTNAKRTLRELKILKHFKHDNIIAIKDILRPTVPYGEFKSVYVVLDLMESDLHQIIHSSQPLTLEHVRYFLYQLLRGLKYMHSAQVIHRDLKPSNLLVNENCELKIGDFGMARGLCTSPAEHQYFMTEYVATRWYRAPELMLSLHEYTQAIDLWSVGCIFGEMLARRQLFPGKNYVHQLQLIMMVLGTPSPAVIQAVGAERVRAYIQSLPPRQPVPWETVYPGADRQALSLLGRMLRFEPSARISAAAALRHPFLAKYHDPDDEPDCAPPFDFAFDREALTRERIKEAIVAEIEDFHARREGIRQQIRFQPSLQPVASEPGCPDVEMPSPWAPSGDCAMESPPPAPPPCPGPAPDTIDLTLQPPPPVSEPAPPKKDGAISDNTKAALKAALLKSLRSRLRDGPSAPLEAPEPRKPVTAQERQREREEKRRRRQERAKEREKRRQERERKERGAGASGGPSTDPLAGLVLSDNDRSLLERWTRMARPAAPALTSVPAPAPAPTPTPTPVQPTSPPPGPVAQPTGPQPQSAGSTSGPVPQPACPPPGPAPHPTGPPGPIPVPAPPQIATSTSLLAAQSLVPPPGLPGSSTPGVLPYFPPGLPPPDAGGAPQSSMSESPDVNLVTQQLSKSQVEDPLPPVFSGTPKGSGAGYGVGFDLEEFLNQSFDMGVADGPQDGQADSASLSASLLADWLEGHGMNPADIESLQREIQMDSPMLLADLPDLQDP
6-phosphogluconate dehydrogenase, decarboxylating (Homo sapiens), sequence (P52209 whole entry, looked up): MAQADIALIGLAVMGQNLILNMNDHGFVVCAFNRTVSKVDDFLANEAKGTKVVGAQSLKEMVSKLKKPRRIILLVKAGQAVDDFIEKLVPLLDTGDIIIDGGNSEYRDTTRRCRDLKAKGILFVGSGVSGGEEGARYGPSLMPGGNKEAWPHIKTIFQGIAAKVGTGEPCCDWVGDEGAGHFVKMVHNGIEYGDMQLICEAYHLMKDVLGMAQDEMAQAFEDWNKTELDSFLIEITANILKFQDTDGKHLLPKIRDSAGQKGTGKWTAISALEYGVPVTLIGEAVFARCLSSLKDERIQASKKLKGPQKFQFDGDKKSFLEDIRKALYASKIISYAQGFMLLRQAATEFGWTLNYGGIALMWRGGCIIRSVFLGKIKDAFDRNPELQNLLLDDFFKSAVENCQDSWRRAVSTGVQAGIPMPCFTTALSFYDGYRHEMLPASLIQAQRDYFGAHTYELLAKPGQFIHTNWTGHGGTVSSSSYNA

## c1ccc2c(c1)CCCC2C1=NCCN1 (centres undefined)
[1]
  fluorescence ratio: 0.97 (inactive)
[2]
  inhibition: -4.09% (inactive)
[3]
  inhibition: -0.48% (inactive)
[4]
  fluorescence ratio: 0.93 (inactive)
[5]; at 10 µM
  nuclear beta-catenin stimulation: 4.7% (inactive)
[5]; stimulation, at 2 µM
  nuclear beta-catenin stimulation: -0.1%
[6]
  insulin secretion stimulation: -0.4% (inactive)
[7]
  viability decrease: -30.2% (inactive)
[8]
  tube area decrease: -9.5% (inactive)
[9]
  GLP1 secretion stimulation: 0.9% (inactive)
[10]
  inhibition of viability: 0.6% (inactive)
[11]
  viability decrease (inhibition): 11.2% (inactive)
[12]
  viability decrease (inhibition): -6.9% (inactive)
[13]
  inhibition: 19.3% (inactive)
[14]
  red/green cell ratio (normalised): 1.32 (inactive)
[14]; [20]
  normalised cell number: 1.03
[14]; [21]
  normalised cell number: 1.36
[15]; [22]
  z-score: -0.281 (inactive) and -0.833 (inactive)
[15]; [23]
  z-score: -0.176 and -0.558
[16]
  remaining NAD: 10 nM (inactive)
[17]
  luciferase signal: 44 AU (inactive)
F380Y
  log fold change Tl+ flux: -0.0277 (inactive)

## NCC(=O)CCC(=O)O
[18]
  parasite load remaining: 63.7% (inactive) and 161% (inactive) and 53.4% (inactive)
  viability: 95.6% and 83.2% and 165%
[1]
  fluorescence ratio: 1.05 (inactive)
[2]
  inhibition: -2.27% (inactive)
[3]
  inhibition: -0.48% (inactive)
[4]
  fluorescence ratio: 1.02 (inactive)
[5]; at 10 µM
  nuclear beta-catenin stimulation: 0.4% (inactive)
[5]; stimulation, at 2 µM
  nuclear beta-catenin stimulation: -0.9%
[6]
  insulin secretion stimulation: 1.9% (inactive)
[7]
  viability decrease: 26.6% (inactive)
[8]
  tube area decrease: -10.4% (inactive)
[9]
  GLP1 secretion stimulation: -1.4% (inactive)
[10]
  inhibition of viability: 18.9% (inactive)
[11]
  viability decrease (inhibition): 19.8% (inactive)
[12]
  viability decrease (inhibition): 1% (inactive)
[13]
  inhibition: -28.8% (inactive)
[14]
  red/green cell ratio (normalised): 1.08 (inactive)
[14]; [20]
  normalised cell number: 1.3
[14]; [21]
  normalised cell number: 1.4
[19]; stronger effect = lower value, cell number ratio, induced over uninduced
  fold change: 0.951 (inactive) and 0.95 (inactive) and 0.866 (inactive)
[19]; measured here: relative caspase fold change +Dox/-Dox
  fold change: 1.44 and 0.654 and 2.02
[19]; measured here: total cells with miR-34 induction, stronger effect = lower value
  cell count: 9310 and 7910 and 11200
[19]; measured here: total cells without miR-34 induction
  cell count: 9780 and 8320 and 12900
[15]; [22]
  z-score: -0.348 (inactive)
[15]; [23]
  z-score: 0.0439
[16]
  remaining NAD: 10 nM (inactive)
[17]
  luciferase signal: 84 AU (inactive)
F380Y
  log fold change Tl+ flux: -0.035 (inactive)

## CCCCNC(=O)NS(=O)(=O)c1ccc(C)cc1
[2]
  inhibition: -5.91% (inactive)
[3]
  inhibition: 1.05% (inactive)
[4]
  fluorescence ratio: 0.91 (inactive)
[5]; at 10 µM
  nuclear beta-catenin stimulation: 0.2% (inactive)
[5]; stimulation, at 2 µM
  nuclear beta-catenin stimulation: 3.2%
[6]
  insulin secretion stimulation: 3.85% (inactive)
[7]
  viability decrease: -5.6% (inactive)
[8]
  tube area decrease: 5.7% (inactive)
[9]
  GLP1 secretion stimulation: 6.7% (inactive)
[10]
  inhibition of viability: -6.5% (inactive)
[11]
  viability decrease (inhibition): -6% (inactive)
[12]
  viability decrease (inhibition): -5.4% (inactive)
[13]
  inhibition: -14.4% (inactive)
[14]
  red/green cell ratio (normalised): 1.12 (inactive)
[14]; [20]
  normalised cell number: 1.03
[14]; [21]
  normalised cell number: 1.15
[15]; [22]
  z-score: -0.283 (inactive) and 0.394 (inactive) and 0.614 (inactive)
[15]; [23]
  z-score: -0.151 and -0.133 and 0.0575
[16]
  remaining NAD: 10 nM (inactive)
[17]
  luciferase signal: 36 AU (inactive)
F380Y
  log fold change Tl+ flux: -0.00894 (inactive)

## CCN(CC)CCOC(=O)C1(C2CCCCC2)CCCCC1
[1]
  fluorescence ratio: 1.01 (inactive)
[2]
  inhibition: -3.18% (inactive)
[3]
  inhibition: 4.1% (inactive)
[4]
  fluorescence ratio: 0.95 (inactive)
[5]; at 10 µM
  nuclear beta-catenin stimulation: 2.1% (inactive)
[5]; stimulation, at 2 µM
  nuclear beta-catenin stimulation: 1.1%
[6]
  insulin secretion stimulation: 6.9% (inactive)
[7]
  viability decrease: -64.7% (inactive)
[8]
  tube area decrease: -0.9% (inactive)
[9]
  GLP1 secretion stimulation: 5.4% (inactive)
[10]
  inhibition of viability: 36.5% (inactive)
[11]
  viability decrease (inhibition): 84.8% (active)
[12]
  viability decrease (inhibition): 34.2% (inactive)
[13]
  inhibition: 11.5% (inactive)
[14]
  red/green cell ratio (normalised): 1.32 (inactive)
[14]; [20]
  normalised cell number: 1.25
[14]; [21]
  normalised cell number: 1.66
[15]; [22]
  z-score: 0.288 (inactive) and 0.358 (inactive)
[15]; [23]
  z-score: -0.235 and -0.17
[16]
  remaining NAD: 10 nM (inactive)
[17]
  luciferase signal: 1050 AU (active)
F380Y
  log fold change Tl+ flux: 0.0289 (inactive)

## CCCNC(C)C(=O)Nc1ccccc1C (centres undefined)
[1]
  fluorescence ratio: 0.103 (active)
[2]
  inhibition: -4.09% (inactive)
[3]
  inhibition: -0.48% (inactive)
[4]
  fluorescence ratio: 0.97 (inactive)
[5]; at 10 µM
  nuclear beta-catenin stimulation: 2.8% (inactive)
[5]; stimulation, at 2 µM
  nuclear beta-catenin stimulation: 0.2%
[6]
  insulin secretion stimulation: -0.2% (inactive)
[7]
  viability decrease: -19.3% (inactive)
[8]
  tube area decrease: -7.6% (inactive)
[9]
  GLP1 secretion stimulation: -2.8% (inactive)
[10]
  inhibition of viability: -6.47% (inactive)
[11]
  viability decrease (inhibition): 14.5% (inactive)
[12]
  viability decrease (inhibition): -13.2% (inactive)
[13]
  inhibition: 10.3% (inactive)
[14]
  red/green cell ratio (normalised): 1.41 (inactive)
[14]; [20]
  normalised cell number: 0.93
[14]; [21]
  normalised cell number: 1.32
[15]; [22]
  z-score: 0.649 (inactive) and 0.0198 (inactive) and 0.84 (inactive)
[15]; [23]
  z-score: -0.309 and -0.0551 and 0.281
[16]
  remaining NAD: 10 nM (inactive)
[17]
  luciferase signal: 232 AU (inactive)
F380Y
  log fold change Tl+ flux: 0.0152 (inactive)

## Cc1nc2ccccn2c(=O)c1CCN1CCC(C(=O)c2ccc(F)cc2)CC1
[1]
  fluorescence ratio: 0.95 (inactive)
[2]
  inhibition: 5.94% (inactive)
[3]
  inhibition: 3.75% (inactive)
[4]
  fluorescence ratio: 0.93 (inactive)
[5]; at 10 µM
  nuclear beta-catenin stimulation: -0.7% (inactive)
[5]; stimulation, at 2 µM
  nuclear beta-catenin stimulation: -2.4%
[6]
  insulin secretion stimulation: 3.35% (inactive)
[7]
  viability decrease: 24.3% (inactive)
[8]
  tube area decrease: 6% (inactive)
[9]
  GLP1 secretion stimulation: 10.6% (inactive)
[10]
  inhibition of viability: 67.9% (active)
[11]
  viability decrease (inhibition): 30.7% (inactive)
[12]
  viability decrease (inhibition): 11.5% (inactive)
[13]
  inhibition: 0.157% (inactive)
[14]
  red/green cell ratio (normalised): 1.29 (inactive)
[14]; [20]
  normalised cell number: 0.87
[14]; [21]
  normalised cell number: 1.12
[15]; [22]
  z-score: -0.0109 (inactive)
[15]; [23]
  z-score: -0.116
[16]
  remaining NAD: 10 nM (inactive)
[17]
  luciferase signal: 52 AU (inactive)
F380Y
  log fold change Tl+ flux: 0.00566 (inactive)

## CCS(=O)(=O)CCn1c([N+](=O)[O-])cnc1C
[1]
  fluorescence ratio: 0.97 (inactive)
[2]
  inhibition: -0.22% (inactive)
[3]
  inhibition: 1.18% (inactive)
[4]
  fluorescence ratio: 0.92 (inactive)
[5]; at 10 µM
  nuclear beta-catenin stimulation: 0.7% (inactive)
[5]; stimulation, at 2 µM
  nuclear beta-catenin stimulation: 0.6%
[6]
  insulin secretion stimulation: -2% (inactive)
[7]
  viability decrease: -16.5% (inactive)
[8]
  tube area decrease: -0.1% (inactive)
[9]
  GLP1 secretion stimulation: 2.3% (inactive)
[10]
  inhibition of viability: 6.2% (inactive)
[11]
  viability decrease (inhibition): -14.6% (inactive)
[12]
  viability decrease (inhibition): -1.25% (inactive)
[13]
  inhibition: -3.03% (inactive)
[14]
  red/green cell ratio (normalised): 0.88 (inactive)
[14]; [20]
  normalised cell number: 1.27
[14]; [21]
  normalised cell number: 1.12
[15]; [22]
  z-score: -0.299 (inactive) and 0.791 (inactive) and -0.0778 (inactive)
[15]; [23]
  z-score: -0.288 and 0.13 and -0.654
[16]
  remaining NAD: 10 nM (inactive)
[17]
  luciferase signal: 36 AU (inactive)
F380Y
  log fold change Tl+ flux: 0.0247 (inactive)
